Hits are enriched below; roughly 6.1% of the tested compounds scored in any of these assays.
HepG2 tox: HepG2 cytotoxicity, counter-screen for TGF-b inhibitors | HepG2 CAGA-GFP viability, ATP luminescence, 18 h | 410,000 tested, 0.76% active | Potency, µM (series often up to 46.1 µM), for inactives: at the highest dose activity change, negative = cytotoxicity, most hits filed as cytotoxic | AID 588856
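HepG2 CAGA-GFP cells (1000/well, DMEM with 1% FBS) received compound, then TGF-beta at 500 pg/mL final, and were incubated 18 hours at 37 degrees C. Viability was read by CellTiter-Glo luminescence. Media-only wells were set as complete cell-killing and DMSO as no toxicity.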
VP16 counter: counter-screen for ROR gamma inhibitors: Gal4-VP16 reporter; Drosophila S2 Gal4-VP16 UAS-luciferase, luminescence, 20 h; Potency, µM (series often up to 53.6 µM), without a hit: top-dose activity, negative = inhibition, most hits filed as inhibitors; 310,000 tested, 3.5% active;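 also: Gal4-VP16 expression switched on by copper sulfate through the metallothionein promoter; % is scaled to controls: 0 for no effect and ±100 for the full control effect; nearly all actives have a fitted effect of over 50% in size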
TGFb inhibitor: inhibitors of TGF-b signaling; HepG2 CAGA-GFP TGF-b/SMAD3 reporter, GFP fluorescence, 18 h; TGF-beta stimulated, 500 pg/mL final; Potency, µM (doses to about 46.1 µM), for inactives: top-dose activity, negative = inhibition, most hits filed as inhibitors; 410,000 tested, 1.2% active; also: % is scaled to controls: 0 for no effect and ±100 for the full control effect; nearly all actives have a fitted effect of over 65% in size
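HEPG2 CAGA-GFP, 1000 cells/well; 2 h settle, 37 C; cpd via pin tool; TGF-b 500 pg/mL final; 18 h, 37 C; GFP imaging ex488/em500-530; %Activity normalised to -TGF-b and +DMSO controls; CRC fit, curve class.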
RORg inh: ROR gamma (mouse) transcription inhibition; P51450; Drosophila S2 Gal4-RORgamma UAS-luciferase reporter, 20 h; Potency, µM (top dose mostly 53.6 µM), without a hit: at the highest dose activity change, negative = inhibition, usual class: inhibitors; 310,000 tested, 5.4% active; also: % is scaled to controls: 0 for no effect and ±100 for the full control effect; nearly all actives have a fitted effect of over 60% in size
Target sequence (P51450 whole entry, looked up, the tested form may be a part): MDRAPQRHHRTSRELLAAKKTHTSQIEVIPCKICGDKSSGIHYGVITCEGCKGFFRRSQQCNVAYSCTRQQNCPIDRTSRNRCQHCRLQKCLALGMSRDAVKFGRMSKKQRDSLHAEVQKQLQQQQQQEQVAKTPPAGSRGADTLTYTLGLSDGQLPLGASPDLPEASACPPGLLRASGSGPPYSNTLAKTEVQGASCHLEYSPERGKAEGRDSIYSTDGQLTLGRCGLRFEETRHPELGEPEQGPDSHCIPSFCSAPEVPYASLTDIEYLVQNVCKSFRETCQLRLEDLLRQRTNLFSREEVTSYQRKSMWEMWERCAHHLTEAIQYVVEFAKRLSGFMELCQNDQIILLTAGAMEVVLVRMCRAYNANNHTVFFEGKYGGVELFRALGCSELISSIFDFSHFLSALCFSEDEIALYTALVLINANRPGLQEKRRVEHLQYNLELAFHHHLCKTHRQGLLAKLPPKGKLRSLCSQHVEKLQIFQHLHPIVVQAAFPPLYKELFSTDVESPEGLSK
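In this cell-based reporter format, copper sulfate (700 uM final) drives Gal4–ROR gamma fusion expression from a metallothionein promoter in Drosophila Schneider cells; compounds preincubated 1 hr, reporter read after 20 hr at ambient temperature.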
S2 tox: reduces viability in counter-screen for ATXN expression inhibitors; S2 cells (HEK-293 line with an ATXN2-luciferase reporter) viability, CellTiter-Fluor protease fluorescence, 24 h; Potency, µM (top dose mostly 56.7 µM), most hits filed as cytotoxic; 400,000 tested, 0.49% active; AID 651635; also: nearly all actives have a fitted effect of over 40% in size
ATXN2 expr inh: ATXN2 expression inhibition. HEK-293 ATXN2-luciferase reporter, luminescence, 24 h. Potency, µM (titrated, usually from 57 µM), without a hit: top-dose activity change, negative = inhibition, usual class: inhibitors. 360,000 tested, 0.72% active. AID 1745845; also: % is scaled to controls: 0 for no effect and ±100 for the full control effect; nearly all actives have a fitted effect of over 55% in size
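ATXN2-luciferase reporter cells (luciferase flanked by upstream and downstream ATXN2 gene portions) were treated 24 h at 37 °C with compounds at up to 57 uM. SteadyGlo luminescence gave expression; GF-AFC fluorescence gave viability.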
Numbers without * were called inactive; i = inactive; ? = inconclusive; · = no result given; [ ] = remark or other dose. Calls follow the shape of the dose curve; as a rule, active = well fitted curve in the direction sought with a large enough effect; inconclusive = small, poorly fitted or top-dose-only effect, or another doubt; inactive = no such curve, though single readings can be large; an effect the other way counts as inactive or inconclusive. Potency is read from the fitted curve at half-maximal effect.

SMILES	HepG2 tox	VP16 counter	TGFb inhibitor	RORg inh	S2 tox	ATXN2 expr inh
S=c1[nH]nc(COc2ccccc2)n1/N=C/c1ccc(Cl)c(Cl)c1	-33.4%	-17.0%	?	?	i	-22.3%
COc1ccc(/C=N/OCC(=O)N=Nc2c(O)[nH]c3ccc(Br)cc23)cc1OC	-6.5%	?	-12.9%	-23.3%	i	10.8%
Cc1cccc(NC(=O)CN2C(=S)NC(C)(C)CC2C)c1C (stereo not given)	-18.1%	?	?	?	i	-14.6%
COc1cc(NC(=O)N2CCC(CN3CCCC3)CC2)cc(OC)c1OC	4.6%	·	21.2%	·	·	·
CC(C)Cc1nc(N2CCN(C(=O)C(C)C)CC2)c(C#N)c2c1CCC2	-37.4%	-4.8%	?	1.41µM*	i	-14.1%
CCc1nc2c(OCc3ccc(C(=O)OC)cc3)cccn2c1N(C)C(=O)c1ccc(OC)cc1	-3.1%	·	-3.3%	·	i	-16.6%
CC(C)=C[C@H]1C[C@H](C)[C@H]2CC[C@H](C)c3c(O[C@@H]4OC[C@@H](O)[C@H](O)C4O)c(O)c(C)c1c32 (stereo not given in full)	22.4µM*	·	?	·	?	?
COc1cccc(CN2CCc3nc(Nc4ccc5c(c4)OCCO5)ncc3C2)c1OC	-51.4%	·	-28.9%	·	i	-29.1%
CCOC(=O)c1ccc(NCc2nc3ccccc3n2C)cc1	-19.7%	0.0%	-8.0%	14.4%	i	53.7%
CNC(=O)c1ccccc1Sc1ccc2c(C=Cc3ccccn3)n[nH]c2c1	·	·	·	·	·	9.1%
CC(C)c1nc2ccccn2c1NC1CCCCC1	-20.0%	?	3.3%	5.01µM*	i	-30.0%
O=C(COC(=O)c1ccc2c(c1[N+](=O)[O-])C(=O)c1ccccc1C2=O)NC1CC1	-43.1%	17.8µM*	17.8µM*	?	28.2µM*	-15.8%
CCOc1ccccc1CNS(=O)(=O)c1cc2c(cc1C)NC(=O)CO2	-21.2%	·	0.0%	·	·	·
Cc1ccc(N2C(=O)CC(Sc3nccc(C)n3)C2=O)cc1 (stereo not given)	-0.1%	?	19.4%	17.8µM*	i	3.5%
O=C(O)C(O)Cc1ccc(O)c(O)c1 (stereo not given)	·	·	·	·	·	-12.3%
CCCC[C@H](NC(=O)[C@H](CC(C)C)NC(=O)CNC(=O)[C@@H](NC(=O)[C@H](Cc1ccccc1)NC(=O)[C@H](CO)NC(=O)[C@@H](N)CC(=O)O)C(C)C)C(N)=O	·	-1.0%	·	14.2%	·	·
O=C(CCc1ccccc1)NNC(=S)NCc1ccc(Cl)cc1	-12.2%	?	-1.5%	1.12µM*	i	0.4%
CCOc1ccc(CNC(=S)NCc2ccc(OCC)cc2)cc1	-5.8%	?	1.6%	10µM*	i	-32.4%[11.3 µM]
COc1ccc(OC)c(/C=C/c2ccc3cccc(O)c3n2)c1	·	4.47µM*	·	2.51µM*	·	·
CN(Cc1ccccc1)C(=O)Nc1ccc2c(c1)N(C)C(=O)c1ccccc1S2	-23.5%	·	?	·	·	·
CCOc1ccc(NC(=O)CSc2nc3ccsc3c(=O)n2CCC(C)C)cc1	-13.5%	·	0.0%	·	·	·
Cc1ccc(C(=O)Nc2ccc(NC(=O)c3ccco3)c(C)c2)cc1	-2.3%	-8.3%	0.2%	17.5%	i	14.6%
Cc1ccc(NC(=O)CCN2CCN(C/C=C/c3ccccc3)CC2)cc1C	-42.6%	-19.4%	0.0%	18.1%	i	-16.2%
CS(=O)(=O)c1ccc(C(=O)OCC(=O)NC(=O)NC2CCCCC2)cc1[N+](=O)[O-]	6.31µM*	·	4.47µM*	·	·	·
COc1ccc(NC(=O)CN2C(=O)CCn3nc(-c4cccn4C)cc32)cc1Cl	-24.1%	·	6.0%	·	i	-2.5%
SMILES	HepG2 tox	VP16 counter	TGFb inhibitor	RORg inh	S2 tox	ATXN2 expr inh
CCc1ccc(Nc2n[n+](-c3ccccc3)c(-c3ccc(OCc4ccccc4)cc3)s2)cc1	-19.3%	?	?	7.94µM*	?	?
CC1CCN(c2ccc(-c3cccs3)nn2)CC1	-23.0%	2µM*	-25.1%	2µM*	i	·
Cn1c(CN2CCN(c3ccc(Cl)cc3)CC2)nc2ccccc21	-26.3%	?	?	6.31µM*	i	-13.9%
OCCN1CCN(c2ncnc3c2ncn3[C@H]2CN(Cc3ccc(-c4ccccc4)cc3)C[C@@H](CO)O2)CC1	-33.9%	·	-6.2%	·	·	?
c1ccc(CN2CCN(c3nc(-c4ccccc4)nc(-n4ccnc4)n3)CC2)cc1	-0.5%	?	?	14.1µM*	?	-17.9%
Oc1ccc(CN2CCN(c3ccccc3)CC2)c2cccnc12	-34.9%	1µM*	?	1.26µM*	i	?
COc1ccc(N2CCN(C(CNC(=O)c3c(F)cccc3F)c3ccc4c(c3)OCO4)CC2)cc1 (stereo not given)	-6.9%	·	-0.6%	·	i	2.0%
CCNC(=S)NNC(=O)CCn1c2ccccc2c2ccccc21	-21.6%	?	-21.8%	?	i	-10.2%
COc1cc(OC)cc(C(=O)Nc2nc(-c3ccccc3)c(-c3ccccc3)o2)c1	-10.9%	2.82µM*	?	1.41µM*	i	?
Cc1[nH]c(=S)c(C#N)c(C)c1Cc1ccccc1	1.7%	8.91µM*	-0.3%	3.55µM*	?	?
Cc1ccccc1Oc1cc(NC(=O)CCCn2nc(C)c([N+](=O)[O-])c2C)cc([N+](=O)[O-])c1	19.7%	-93.2%	?	40.7%[10 µM]	i	?
CC(C)(C)n1ncc2c(=O)n(Cc3ccc(F)c(F)c3F)cnc21	-28.2%	·	3.5%	·	·	·
COCCN(CCOC)c1nc(-c2ccc(C)cc2)nc2ccccc12	-14.3%	-4.5%	-21.2%	19.1%	?	·
C=CCOc1ccc(CN(C)Cc2nc3cc(C(F)(F)F)ccc3c(=O)[nH]2)cc1	-35.4%	?	0.6%	7.08µM*	i	-31.0%
O=C1Cc2ccccc2C(=O)N1Nc1ccccc1	8.9%	·	-11.8%	·	i	-23.0%
CCc1ccccc1NC(=O)N1CCN(Cc2nc3ccc(C)cc3o2)CC1	-12.4%	·	?	·	i	-11.3%
COc1cccc(-c2nn(C)c3sc(C(=O)NCc4ccc(C)o4)cc23)c1	-30.6%	20µM*	-7.8%	7.9%	?	29.6%
S=c1[nH]nc(-c2ccccc2)n1-c1ccccc1	-4.8%	·	4.2%	·	·	·
COc1cccc2sc(N3CCN(C(=O)CCS(=O)(=O)c4ccc(F)cc4)CC3)nc12	-15.7%	·	?	·	·	·
CCOc1ccccc1N(C)C(=O)C1CCCN(c2ncnc3onc(-c4ccc(F)cc4)c23)C1 (stereo not given)	-24.2%	·	-15.4%	·	i	0.1%
S=C1SCN(Cc2cccnc2)CN1Cc1cccnc1	-98.3%	5.62µM*	?	0.631µM*	·	?
Cc1ccc(OCc2nc(-c3ccccn3)n[nH]2)cc1	-15.5%	5.01µM*	-41.7%	3.16µM*	?	-27.4%
c1ccc(-c2nc(N3CCCCCC3)c3ccccc3n2)nc1	6.5%	2.51µM*	0.5%	1.12µM*	11.2µM*	?
CC1CC(C)(C)NC(=S)N1CCC(=O)N1CCc2ccccc21 (stereo not given)	23.0%	?	?	6.31µM*	i	7.6%

Screening results from PubChem BioAssay.
